# Data taken from PubChem BioAssay AID686978 (National Center for Advancing Translational Sciences (NCATS), 2013).
# The campaign covered roughly 420,000 compounds. About 64,000 (15%) were called active. Inconclusive results (about 27%) are left out. Calls follow the shape of the dose curve; as a rule, active = well fitted inhibition curve with a large enough effect; inconclusive = small, poorly fitted or top-dose-only effect; inactive = flat fitted curve, though single readings scatter. The list is a sample of the results. Where a call stands in place of a potency, no number is given.
# Experiment: qHTS for Inhibitors of human tyrosyl-DNA phosphodiesterase 1 (TDP1): qHTS in cells in absence of CPT; also: nearly all actives have a fitted effect of over 55% in size
# Settings: DT40 Tdp1-/- hTDP1 cells, no CPT, ATP luminescence, 48 h; activity change, negative = growth inhibition: at 46.2 µM (top of the series)
# Source text: Human tyrosyl-DNA phosphodiesterase 1 (TDP1) is a novel repair gene, and we propose to use it as a new target for anticancer drug development. TDP1 is not an essential protein, but under treatment with topoisomerase I poison (camptothecin: CPT), TDP1 works as a critical factor for cell survival. To directly identify novel TDP1 inhibitors active in a cellular environment, we have knocked-out the Tdp1 gene in chicken DT40 cells (Tdp1-/-) and generated a complemented counterpart cells that contains a stable transfection of the human TDP1 gene (Tdp1-/-;hTDP1 cells). For the primary screen, Tdp1-/-;hTDP1 cells will be exposed to small molecules in the presence or absence of CPT, and their growth kinetics will be evaluated after 48 hours by measuring ATP activity. […] The hit compounds will then be evaluated in the presence or absence of CPT using Tdp1-/- cells. […] In tertiary assays, biochemical gel-based assays will be used to assess whether the hit compounds specifically target TDP1.
# To this end, we have screened this cell line against the MLSMR in two primary screens. In one screen we add CPT and in the other we screen in the absence of CPT; this AID represents the screen where CPT was absent.
# NIH Chemical Genomics Center [NCGC]
# NIH Molecular Libraries Probe Centers Network [MLPCN]
# Assay Submitter (PI): Yves Pommier, NCI
# DT40-hTDP1 cells without 20 nM Camptothecin (add 20 microL of DMSO in 1 L of cell culture medium) were dispensed at 400 cells/5microL/well in tissue culture treated 1536-well white wall/solid bottom assay plates (Greiner Bio-One North America, NC, U.S.A.) using a Multidrop Combi 8 channel dispenser (Thermo Fisher, Waltham, MA, USA). 23 nL compounds and controls were transferred using the pin tool (Kalypsys, San Diego, CA, USA) to the assay plates. The assay plates were then incubated at 37 masculineC for a minimum 48 hr. Three microL of Cell Titer Glo solution was added to the plates and incubated at RT in dark for 30 min. Luminescence was read using ViewLux (Perkin Elmer) with 1 sec exposure slow speed, high gain and 2x binning.
# Potency is read from the fitted curve at half-maximal effect.
row,SMILES,Potency
1,Cc1ccc(-c2cccc([C@H]3[C@@H]4C=CC[C@@H](C)[C@@H]4C(=O)N3Cc3ccccc3)c2)cc1,20.6 µM (active)
2,O=C(COC(=O)CNS(=O)(=O)c1ccccc1)NC12CC3CC(CC(C3)C1)C2,inactive
3,O=S1(=O)CCN(C2CCCCCCCCCCC2)CC1,20.6 µM (active)
4,COc1ccccc1CC(=O)Nc1ccc(S(=O)(=O)N2CCCC2)cc1,inactive
5,Cc1ccc(S(=O)(=O)N(C)CC(=O)OCC(=O)N2CC(=O)Nc3ccccc32)cc1,inactive
6,O=C(CSc1nnc(C2CC2)n1Cc1ccccc1)Nc1cccnc1Cl,inactive
7,O=C(O)/C=C/C(=O)NNc1ccc([N+](=O)[O-])cc1,18.4 µM (active)
8,CCN(CCCNC(=O)c1cc(Nc2ccc(OC)cc2)nc2ccccc12)c1cccc(C)c1,20.6 µM (active)
9,CC(OC(=O)c1ccc2ccccc2n1)C(=O)c1ccccc1 (configuration not stated),inactive
10,Cc1ccc(C)n1-c1ccncc1,inactive
11,O=C(NCc1ccc(Cl)cc1)NCc1ccc(Cl)cc1,inactive
12,COc1ccc(-c2cc(C(=O)N(C)Cc3ccc(OC)c(OC)c3OC)c3ccccc3n2)cc1OC,18.4 µM (active)
13,O=C(c1cccc(S(=O)(=O)N2CCOCC2)c1)N1CCOCC1,inactive
14,Cc1csc2nc(COC(=O)c3ccc(NC(=O)COc4ccccc4F)cc3)cc(=O)n12,18.4 µM (active)
15,COc1ccc(/C=C(/NC(=O)c2ccccc2)C(=O)Nc2cccc(C(=O)O)c2)cc1,inactive
16,NC(=O)c1ccc(-c2csnn2)cc1,inactive
17,Cc1cc(OC(C)C(=O)Nc2sc3c(c2C(N)=O)CCCC3)ccc1Cl (configuration not stated),inactive
18,O=C(O)c1ccc(/C=N/NC(=S)NCc2ccccc2)cc1,inactive
19,COc1ccc(N2C(=O)CNC2=S)cc1,inactive
20,Cc1ccc(C(c2sc3nc(C)nn3c2O)N2CCN(c3ccccc3)CC2)cc1 (configuration not stated),inactive
21,CCCCN(C)C(=O)C1CCN(Cc2ccccn2)CC1,inactive
22,COC(=O)c1ccc(COc2ccc(C#N)cc2)o1,inactive
23,CCOc1ccc(N(CC(=O)NC2CCCCCC2)S(=O)(=O)c2c(C)[nH]c(=O)[nH]c2=O)cc1,inactive
24,CC(=O)NCCn1c(SCC(=O)Nc2ccc(C)cc2)nc2ccccc2c1=O,inactive
25,COc1ccc(OC)c(C(=O)c2ccc(Cl)cc2)c1,inactive
26,Cc1ccccc1NC(=O)C1CCN(C(=O)NC2CCCCC2)CC1,inactive

row,SMILES,Potency
1,Cc1ccc(O)c(NC(=O)c2cc(-c3ccc(F)cc3)no2)c1,inactive
2,O=C(CCN1C(=O)C2C3C=CC(C3)C2C1=O)Oc1ccc2ccccc2c1 (configuration not stated),inactive
3,COc1cccc(C(=O)N2CCC(n3nccc3NC(=O)C3CCOC3)CC2)c1 (configuration not stated),inactive
4,Cc1cc(Cl)c(S(=O)(=O)NCC2CCCO2)cc1OCC(N)=O (configuration not stated),inactive
5,CCCCOc1ccc(CN2C(=O)C(=O)c3cc(Br)cc(C)c32)cc1OC,1.16 µM (active)
6,CCOc1ccc(NS(=O)(=O)c2ccc(Cl)c(C(=O)N(C)Cc3cccnc3)c2)cc1,inactive
7,Cc1cc(C)nc(SCc2cn3c(C)cc(C)nc3n2)n1,inactive
8,c1ccc(NCc2cccc3ccccc23)nc1,inactive
9,Cc1ccc(C(=O)Cn2cccn2)cc1,inactive
10,Cc1cccc(N2CCN(c3ccc(C(N)=O)cc3[N+](=O)[O-])CC2)c1C,inactive
11,COC(=O)c1cc(C(=O)OCC(=O)Nc2cc(C)on2)cc([N+](=O)[O-])c1,inactive
12,CCN(CC)Cc1cc(C(C)=O)ccc1O,inactive
13,COc1ccc(C(C)=O)cc1COc1ccc(Cl)c(C)c1,9.2 µM (active)
14,CCN(C(=O)CSc1nnnn1-c1ccc(OC)cc1)C1CCS(=O)(=O)C1 (configuration not stated),inactive
15,CCOc1ccc(-n2c(C)nc3c(cnn3-c3ccc(C)cc3)c2=O)cc1,5.8 µM (active)
16,CCNC(=O)c1c(O)c2cccc3c2n(c1=O)CC3,23.1 µM (active)
17,C/C(N)=C(/C#N)C(=O)COC(=O)CNS(=O)(=O)c1ccc(C)cc1,inactive
18,O=C1/C(=C/c2ccc(F)cc2)SC(=S)N1NS(=O)(=O)c1ccccc1,inactive
19,COc1cccc(-n2c(=S)sc3c(=O)n(-c4ccccc4C)c(SCC(=O)O)nc32)c1,inactive
20,CCc1cccc(C)c1N(C(=O)Cn1c(CO)nc2ccccc21)C(C)COC (configuration not stated),inactive
21,COc1ccc(C2Sc3ccccc3NC3=C2C(=O)c2ccccc23)c(OC)c1OC (configuration not stated),1.84 µM (active)
22,c1ccc2c(CNn3cnnc3)cccc2c1,inactive
23,CNC(=O)CSc1nnnn1-c1ccc(C)cc1C,inactive
24,COc1ccccc1C(=O)Nn1cnnc1,inactive
25,CCOc1ccc(N=C2NC(=O)S/C2=C\c2ccc(O)cc2)cc1,inactive
26,CCC1CO/C(=C(\C(=C(Cl)Cl)N2CCOCC2)[N+](=O)[O-])N1 (configuration not stated),inactive
